According to PubChem BioAssay AID1159580 (chemical genetic matrix, 2015):
Screen size: about 5,500 compounds; about 2,000 (36%) were called active. Roughly 18% stayed inconclusive and do not appear here. No stated cut-off is given here; in the data, active means normalized growth mostly below about 0.91 (no sharp cut-off); inconclusive means no clear call, values can overlap the other calls; inactive means mostly above about 0.92. Some of the results follow.

Assay: chemical genetic growth profiling, strain panel (AID 1159580);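 further: tested at 20 µM; growth read once vehicle control cultures reached saturation at 30 °C; 1 = growth at the plate median or of vehicle wells; lower values mean less growth of the strain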
Conditions: S. cerevisiae deletion strains, growth OD
[1] = locus YDL101C, strain DUN1, active compounds read low
[2] = locus YHR030C, strain SLT2, active compounds read low
[3] = locus YBL105C, strain PKC1, active compounds read low
[4] = locus YBR135W, strain CKS1, active compounds read low
[5] = locus YBR160W, strain CDC28, active compounds read low
[6] = locus YDL017W, strain CDC7, active compounds read low
[7] = locus YDL028C, strain MPS1, active compounds read low
[8] = locus YDL108W, strain KIN28, active compounds read low
[9] = locus YDL132W, strain cdc53, active compounds read low
[10] = locus YDL214C, strain PRR2, active compounds read low
[11] = locus YDR052C, strain DBF4, active compounds read low
[12] = locus YDR054C, strain cdc34, active compounds read low
[13] = locus YDR477W, strain SNF1, active compounds read low
[14] = locus YER123W, strain YCK3, active compounds read low
[15] = locus YER133W, strain GLC7, active compounds read low
[16] = locus YFL029C, strain CAK1, active compounds read low
[17] = locus YFR003C, strain YPI1, active compounds read low
[18] = locus YFR028C, strain CDC14, active compounds read low
[19] = locus YGR040W, strain KSS1, active compounds read low
[20] = locus YGR052W, strain FMP48, active compounds read low
[21] = locus YGR092W, strain DBF2, active compounds read low
[22] = locus YHR079C, strain IRE1, active compounds read low
[23] = locus YHR082C, strain KSP1, active compounds read low
[24] = locus YHR205W, strain SCH9, active compounds read low
[25] = locus YIL147C, strain SLN1, active compounds read low
[26] = locus YJL095W, strain BCK1, active compounds read low
[27] = locus YJL128C, strain PBS2, active compounds read low
[28] = locus YJL157C, strain FAR1, active compounds read low
[29] = locus YJR066W, strain TOR1 (second series), active compounds read low
[30] = locus YJR066W, strain TOR1, active compounds read low
[31] = locus YKL048C, strain ELM1, active compounds read low
[32] = locus YKL067W, strain YNK1, active compounds read low
[33] = locus YKL101W, strain HSL1, active compounds read low
[34] = locus YKL203C, strain TOR2, active compounds read low
[35] = locus YLR113W, strain HOG1, active compounds read low
[36] = locus YLR133W, strain CKI1, active compounds read low
[37] = locus YLR403W, strain SFP1, active compounds read low
[38] = locus YML070W, strain DAK1, active compounds read low
[39] = locus YMR001C, strain CDC5, active compounds read low
[40] = locus YMR205C, strain PFK2 (second series), active compounds read low
[41] = locus YMR277W, strain FCP1, active compounds read low
[42] = locus YNL006W, strain LST8, active compounds read low
[43] = locus YNL020C, strain ARK1, active compounds read low
[44] = locus YNL183C, strain NPR1, active compounds read low
[45] = locus YNL207W, strain RIO2, active compounds read low
[46] = locus YNL222W, strain SSU72, active compounds read low
[47] = locus YNL307C, strain MCK1 (second series), active compounds read low
[48] = locus YOL078W, strain AVO1, active compounds read low
[49] = locus YOL136C, strain PFK27, active compounds read low
[50] = locus YOR061W, strain CKA2, active compounds read low
[51] = locus YOR119C, strain RIO1, active compounds read low
[52] = locus YOR231W, strain MKK1, active compounds read low
[53] = locus YOR329C, strain SCD5, active compounds read low
[54] = locus YPL031C, strain PHO85, active compounds read low
[55] = locus YPL153C, strain RAD53, active compounds read low
[56] = locus YPL204W, strain HRR25, active compounds read low
[57] = locus YPL209C, strain IPL1, active compounds read low
[58] = locus YPL256C, strain CLN2, active compounds read low
[59] = locus YPR025C, strain CCL1, active compounds read low
[60] = locus YPR106W, strain ISR1, active compounds read low
[61] = locus YPR111W, strain DBF20, active compounds read low
[62] = strain NNK1, active compounds read low
[63] = strain TSCII, active compounds read low
[64] = locus YAR019C, strain CDC15, active compounds read low
[65] = locus YBR136W, strain MEC1, active compounds read low
[66] = locus YDR226W, strain ADK1, active compounds read low
[67] = locus YFL009W, strain cdc4, active compounds read low
[68] = locus YFR019W, strain FAB1, active compounds read low
[69] = locus YJR016C, strain ILV3, active compounds read low
[70] = locus YKL193C, strain SDS22, active compounds read low
[71] = locus YNL161W, strain CBK1, active compounds read low

Measured: normalized growth

COC(=O)c1sccc1OC(=O)c1c(F)cccc1F
inactive: locus YAL013W, strain DEP1, active compounds read low 0.963 | locus YBR229C, strain ROT2, active compounds read low 0.974 | [1] 0.908 | locus YDR150W, strain NUM1, active compounds read low 0.939 | locus YEL061C, strain CIN8, active compounds read low 1.01 | locus YGR078C, strain PAC10, active compounds read low 0.955 | [2] 0.726 | locus YHR087W, strain rtc3, active compounds read low 1.02 | locus YJR043C, strain POL32, active compounds read low 0.981 | locus YJR075W, strain HOC1, active compounds read low 0.97 | locus YKL190W, strain CNB1, active compounds read low 0.989 | locus YLR039C, strain RIC1, active compounds read low 0.841 | locus YLR058C, strain SHM2 (second series), active compounds read low 0.961 | locus YLR085C, strain ARP6, active compounds read low 0.891 | locus YLR262C, strain YPT6, active compounds read low 0.914 | locus YML094W, strain GIM5, active compounds read low 0.981 | locus YMR219W, strain ESC1, active compounds read low 0.955 | locus YMR263W, strain SAP30, active compounds read low 0.974 | locus YMR307W, strain GAS1, active compounds read low 0.975 | locus YNL153C, strain GIM3, active compounds read low 0.99 | locus YNL298W, strain CLA4 (second series), active compounds read low 0.912 | locus YNL322C, strain KRE1, active compounds read low 0.96 | locus YNR030W, strain Alg12, active compounds read low 0.979 | locus YOL006C, strain TOP1, active compounds read low 0.884 | locus YPL055C, strain LGE1, active compounds read low 0.97 | locus YPL241C, strain CIN2, active compounds read low 0.926 | locus YPR135W, strain CTF4, active compounds read low 0.768

O=C(Oc1ccc(C(F)(F)F)cc1[N+](=O)[O-])c1cccc(Cl)c1
inactive: [3] 0.953 | [4] 0.936 | [5] 0.944 | [6] 0.947 | [7] 0.941 | [8] 0.936 | [9] 0.911 | [10] 0.746 | [11] 0.944 | [16] 0.923 | [17] 0.944 | [18] 0.938 | [25] 0.947 | [34] 0.712 | [39] 0.943 | [41] 0.948 | [42] 0.945 | [46] 0.93 | [48] 0.939 | [53] 0.946 | [57] 0.941 | [59] 0.937 | [63] 0.94
active: [12] 0.613 | [13] 0.626 | [14] 0.423 | [15] 0.584 | [19] 0.617 | [20] 0.124 | [21] 0.133 | [2] 0.132 | [22] 0.22 | [23] 0.162 | [24] 0.00246 | [26] 0.141 | [27] 0.132 | [28] 0.638 | [29] 0.248 | [30] 0.134 | [31] 0.623 | [32] 0.645 | [33] 0.662 | [35] 0.21 | [36] 0.556 | [37] 0.0472 | [38] 0.521 | [40] 0.584 | [43] 0.513 | [44] 0.132 | [45] 0.571 | [47] 0.295 | [49] 0.426 | [50] 0.369 | [51] 0.448 | [52] 0.348 | [54] 0.507 | [55] 0.581 | [56] 0.449 | [58] 0.266 | [60] 0.584 | [61] 0.363 | [62] 0.554

Cc1ccccc1C(=O)Oc1ccc(C(F)(F)F)cc1[N+](=O)[O-]
active: [2] 0.769 | [35] 0.614 | [58] 0.784
inactive: [64] 0.961 | [3] 0.969 | [4] 0.964 | [65] 0.962 | [5] 0.966 | [6] 0.975 | [7] 0.947 | [1] 0.979 | [8] 0.964 | [9] 0.964 | [10] 0.864 | [11] 0.969 | [12] 0.965 | [66] 0.982 | [13] 0.937 | [14] 0.883 | [15] 0.941 | [67] 0.96 | [16] 0.965 | [17] 0.972 | [68] 0.979 | [18] 0.963 | [19] 0.934 | [20] 0.894 | [21] 0.807 | [22] 0.836 | [23] 0.951 | [24] 0.79 | [25] 0.97 | [26] 0.831 | [27] 0.868 | [28] 0.899 | [69] 0.968 | [29] 0.891 | [30] 0.948 | [31] 0.925 | [32] 0.879 | [33] 0.874 | [70] 0.971 | [34] 0.956 | [36] 0.909 | [37] 0.908 | [38] 0.891 | [39] 0.969 | [40] 0.898 | [41] 0.962 | [42] 0.977 | [43] 0.893 | [71] 0.971 | [44] 0.861 | [45] 0.956 | [46] 0.955 | [47] 0.823 | [48] 0.969 | [49] 0.869 | [50] 0.879 | [51] 1 | [52] 0.827 | [53] 0.964 | [54] 0.917 | [55] 0.917 | [56] 0.882 | [57] 0.967 | [59] 0.959 | [60] 0.955 | [61] 0.912 | [62] 0.941 | [63] 0.96

Cc1ccc(OCC2SCCN2C(=O)c2ccc(C(F)(F)F)cc2)c([N+](=O)[O-])c1 (stereo unspecified)
inactive: [64] 1.01 | [3] 1.01 | [4] 1.01 | [65] 1.02 | [5] 1.01 | [6] 1.03 | [7] 1.02 | [1] 1 | [8] 1.02 | [9] 1 | [10] 0.998 | [11] 1.02 | [12] 0.986 | [66] 1.01 | [13] 0.981 | [14] 0.955 | [15] 0.985 | [67] 1.02 | [16] 1.01 | [17] 1.01 | [68] 0.97 | [18] 1.01 | [19] 1 | [20] 1.12 | [21] 1.02 | [2] 0.984 | [22] 1.01 | [23] 1.09 | [24] 0.998 | [25] 1.02 | [26] 1.01 | [27] 0.979 | [28] 0.994 | [69] 1.01 | [29] 0.927 | [30] 1.06 | [31] 1 | [32] 1 | [33] 0.996 | [70] 1.02 | [34] 1.04 | [35] 0.97 | [36] 1 | [37] 0.997 | [38] 0.982 | [39] 1.01 | [40] 1 | [41] 1.02 | [42] 1.02 | [43] 1 | [71] 1.01 | [44] 1.06 | [45] 1.02 | [46] 1.01 | [47] 0.993 | [48] 1.01 | [49] 0.965 | [50] 0.978 | [51] 1.05 | [52] 0.955 | [53] 1.02 | [54] 0.992 | [55] 0.987 | [56] 0.99 | [57] 1.01 | [58] 0.962 | [59] 1.01 | [60] 1.01 | [61] 1 | [62] 1.03 | [63] 1
